For part of these data: Entries with a potency or affinity are not part of this list. Inconclusive results are not listed. Some of the results follow. Calls of active or inactive are those of the source. Unless noted, how the calls were made is not given here.
Legend:
[1] = cytotoxicity in PAX8-dependent RMG-1 cells, dose response, cell-based, cherry-pick (AID 687029;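 active means signal drop whose fitted half-maximal concentration is at most twice the top valid dose, in every test run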;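 further: cells exposed to compound for 96 hours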)
[2] = non-specific cell cytotoxicity, dose response, cytotoxicity control for PAX8 inhibitor project, plate reader, dry powder samples (AID 743021)
[3] = cytotoxicity in IOSE-T80 ovarian epithelial cells, dose response, selectivity assay for PAX8 inhibitor project, cell-based, cherry-pick (AID 687032;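 active means fitted half-maximal concentration for viability loss no higher than twice the top valid dose, in every repeat run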;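 further: cells exposed to compound for 96 h before reading; 0% = neutral control wells and -100% = 2 µM mitoxantrone kill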)
[4] = inhibitors of CMV-promoter luciferase reporter, dose response, counter-screen for Pax8 inhibitor project, cell-based, HEK293, luminescence, dry powder (AID 743020;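 active means signal-lowering compounds whose fitted half-maximal concentration is at or below twice the top tested dose in every run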;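 further: HEK293 cells stably expressing the CMV luciferase reporter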)
[5] = IGROV1 ovarian cancer cell cytotoxicity, dose response, PAX8 inhibitor project, plate reader, dry powder samples (AID 743043);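 further: more negative means fewer viable cells or more cytotoxicity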
[6] = IOSE-T80 ovarian epithelial cell cytotoxicity, dose response, cytotoxicity control for PAX8 inhibitor project, plate reader, dry powder samples (AID 743045);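 further: 0% = neutral control median and -100% = positive control median; more negative values mean more cell killing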
[7] = A2780 ovarian cancer cell cytotoxicity, dose response, cytotoxicity control, plate reader, dry powder samples (AID 743046);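 further: 0% = neutral control wells and -100% = cytotoxic reference compound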
[8] = NIH:OVCAR-3 ovarian cancer cell cytotoxicity, dose response, PAX8 inhibitor project, plate reader, dry powder samples (AID 743044); conditions: max activity: at 35 µM, active compounds read low unless noted
[9] = cytotoxicity in OVCAR8 ovarian cancer cells, dose response, PAX8 project, cell-based, plate reader, dry powder samples (AID 743197)
[10] = DNA binders by acridine orange displacement, dose response, counter-screen for EWS/Fli inhibitor project, biochemical, fluorescence polarization, cherry-pick (AID 720586;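 active means fitted curve reaches a 35% signal fall AC35 below twice the sample's top valid tested dose, actives reach about 48 µM in these data; inactive means the rest, including activity in the rising direction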;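 further: 0% = neutral control median and -100% = 10 µM mitoxantrone control median; lower polarization ratio signals compound binding to DNA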)
[11] = HepG2 cell cytotoxicity, dose response, cytotoxicity control, plate reader, cherry-pick, antagonist series (AID 743416);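 further: 0% = neutral control wells and -100% = positive control wells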

O=[N+]([O-])c1ccc(N/N=C/c2sc(N3CCOCC3)nc2-c2ccccc2)c(S(=O)(=O)Nc2ccc(Cl)cc2)c1
inactive: outcome [1] | outcome [2]

CCCCC(=O)NC(c1ccccc1OC)c1ccc2cccnc2c1O (stereo unspecified)
inactive: outcome [1] | outcome [2]

CC(=O)Nc1ccc(Sc2ccc([N+](=O)[O-])o2)cc1
inactive: outcome [1] | outcome [2]

O=C(CCS(=O)(=O)c1ccc(Cl)cc1)Nc1nc(-c2ccncc2)cs1
inactive: outcome [1] | outcome [2]

O=C(C1CC1)N1C[C@@H]2N[C@H](C1)C2c1ccc(-c2ccccc2F)cc1 (stereo partly specified)
inactive: outcome [1] | outcome [2]

O=C(c1ccc(Br)cc1)c1cc([N+](=O)[O-])ccc1N1CCCCC1
inactive: outcome [1] | outcome [2]

CN(C)c1ncnc2c1nnn2C1OC(CO)C(O)C1O (stereo unspecified)
inactive: outcome [1] | outcome [2]

CC[C@@H]1CCC[C@@H](O)[C@@H](C)C(=O)O[C@H](C)[C@@H](C)C/C=C(C)/C(OC)=C\C(=O)N(C)C([C@@H](C)CC)C(=O)N(C)[C@@H](C(C)C)C(=O)N(C)[C@@H](COC)C(=O)N2CCC[C@H]2C(=O)N(C)[C@@H](C(C)C)C(=O)N2CCC[C@H]2C(=O)O1 (stereo partly specified)
inactive: outcome [1] | outcome [2]

CCOc1ccc(C(=O)c2cc([N+](=O)[O-])ccc2N2CCOCC2)cc1
inactive: outcome [1] | outcome [2]

COc1ccc(/C=C/C(=O)c2cc(F)ccc2OC(=O)c2ccccc2C)cc1OC
inactive: outcome [1] | outcome [2]

Cc1cc(C)c2nc(SCC(=O)N3CC(=O)Nc4ccccc43)c(C#N)cc2c1
inactive: outcome [1] | outcome [2]

O=S(=O)(NC1CCCCC1N1CCN(c2ccccc2F)CC1)c1ccccc1 (stereo unspecified)
inactive: outcome [1] | outcome [2]

Oc1ccc(C[C@H]2CNC(=S)N2CC2CCCN2C[C@H](Cc2ccc(O)cc2)N2C[C@H](Cc3ccc(O)cc3)N(CC3CCCCCC3)C2=S)cc1 (stereo partly specified)
inactive: outcome [1] | outcome [2]

O=C(/C=C/c1cccs1)NC(=S)NNC(=O)c1ccccc1O
inactive: outcome [1] | outcome [2]

COc1ccc(-c2cnc3c(NC=O)cc(-c4ccccc4OC)cn23)cc1OC
inactive: outcome [1] | outcome [2]

Oc1c(Cl)cc(CN2CCOCC2)c2cccnc12
inactive: outcome [1] | outcome [2]

COC(=O)[C@H]1[C@@H](O)[C@@]2(O)c3c(OC)cc(OC)cc3O[C@@]2(c2ccc(OC)cc2)[C@@H]1c1ccc(F)cc1
inactive: outcome [1] | outcome [2]

Cc1cc(O)c(C(C)C)cc1C1(c2cc(C(C)C)c(O)cc2C)OC(=O)c2ccccc21
inactive: outcome [1] | outcome [2]

CC(=O)Nc1ccc(-c2ccnc3c2CC(C(=O)NCc2ccccc2)O3)cc1 (stereo unspecified)
inactive: outcome [1] | outcome [2]

COc1cc(C2C(C#N)=C(N)Oc3cc4c(cc32)OCO4)cc(OC)c1OC (stereo unspecified)
inactive: outcome [1] | outcome [2]

COc1cc([C@@H]2c3cc4c(cc3[C@H](O)[C@H]3COC(=O)[C@H]23)OCO4)cc(OC)c1OC
inactive: outcome [1] | outcome [2]

COc1ccc(C[C@H](N)C(=O)N[C@H]2[C@@H](O)[C@H](n3cnc4c(N(C)C)ncnc43)O[C@@H]2CO)cc1
inactive: outcome [1] | outcome [2]

CCCC(=O)N1CCN(c2ccc(NC(=O)c3ccc([N+](=O)[O-])o3)cc2)CC1
inactive: outcome [1] | outcome [2]

CCN(CC)S(=O)(=O)c1cccc(NC(=O)Nc2cccc(C(F)(F)F)c2)c1
inactive: outcome [1] | outcome [2]

COc1ccccc1NC(=O)N1CCCCN2[C@H](C1)[C@@H](c1ccc(-c3cccc(C#N)c3)cc1)[C@@H]2CO
inactive: outcome [3] | outcome [4] | outcome [2] | outcome [5] | outcome [6] | outcome [7]

COc1ccc(NC(=O)Nc2ccc3c(c2)C(=O)N([C@@H](C)CO)C[C@@H](C)[C@@H](CN(C)Cc2ccc(C(F)(F)F)cc2)O3)cc1
inactive: outcome [3] | outcome [4] | outcome [2] | outcome [5] | max activity [8] -14.9% [at 0.5 µM, active compounds read low] | outcome [6] | outcome [7] | outcome [9]

COc1cc(/C=C/C(=O)N2CCC=CC2=O)cc(OC)c1OC
inactive: outcome [3] | outcome [4] | outcome [2]

COc1ccc(S(=O)(=O)Nc2ccc3c(c2)C(=O)N([C@H](C)CO)C[C@H](C)[C@H](CN(C)S(=O)(=O)c2ccc(F)cc2)OCCCC[C@H](C)O3)cc1
inactive: outcome [1] | outcome [2] | outcome [5] | max activity [8] -7.5% | outcome [6] | outcome [7] | outcome [9]

C=C(C)c1cccc(C(C)(C)NC(=O)N2CCN(c3ccccc3OC)CC2)c1
inactive: outcome [3] | outcome [4] | outcome [2]

C[C@H]1CCCCO[C@H](CN(C)Cc2ccc(C(F)(F)F)cc2)[C@@H](C)CN([C@@H](C)CO)C(=O)c2cc(NC(=O)Nc3ccc(F)cc3)ccc2O1
inactive: outcome [3] | outcome [4] | outcome [2] | outcome [5] | max activity [8] -16.7% | outcome [6] | outcome [7] | outcome [9]

Cc1ccc(S(=O)(=O)Nc2ccc3c(c2)C(=O)N([C@H](C)CO)C[C@H](C)[C@@H](CN(C)S(=O)(=O)c2ccc(F)cc2)OCCCC[C@H](C)O3)cc1
inactive: outcome [3] | outcome [4] | outcome [2]

COc1ccc(-c2cc(C(F)(F)F)nc(S(=O)(=O)CCCC(=O)Nc3cc(C)on3)n2)cc1OC
inactive: outcome [1] | outcome [2] | outcome [7]

C[C@H]1CCCCO[C@@H](CN(C)Cc2ccncc2)[C@@H](C)CN([C@@H](C)CO)C(=O)c2cc(NC(=O)Nc3ccc(C(F)(F)F)cc3)ccc2O1
inactive: outcome [3] | outcome [4] | outcome [2] | outcome [5] | max activity [8] -18.9% [at 16 µM, active compounds read low] | outcome [6] | outcome [7]

CS(=O)(=O)Nc1ccc2c(c1)[C@@H]1C[C@@H](CC(=O)NCc3ccc(-c4ccccc4)cc3)O[C@@H](CO)[C@@H]1O2
inactive: outcome [3] | outcome [4]

C[C@H](CO)N1C[C@H](C)[C@@H](CN(C)S(=O)(=O)c2ccc(Cl)cc2)OCCCC[C@H](C)Oc2ccc(NS(=O)(=O)c3ccc(F)cc3)cc2C1=O
inactive: outcome [3] | outcome [4] | outcome [2] | outcome [5] | outcome [6] | outcome [9]

C[C@H]1CN([C@@H](C)CO)S(=O)(=O)c2ccc(C#Cc3ccncc3)cc2O[C@@H]1CN(C)C(=O)Nc1ccc2c(c1)OCO2
inactive: outcome [3] | AC35 [10] | outcome [4] | outcome [2]

C[C@H]1CN([C@@H](C)CO)S(=O)(=O)c2ccc(C#Cc3ccccc3F)cc2O[C@H]1CN(C)C(=O)c1ccc2c(c1)OCO2
inactive: outcome [3] | outcome [4] | outcome [2] | outcome [5] | max activity [8] -13% | outcome [6] | outcome [7] | outcome [9]

COc1ccccc1C#Cc1ccc([C@H]2[C@H](C#N)N(C(=O)C3CCCC3)[C@H]2CO)cc1
inactive: outcome [1] | outcome [7] | outcome [11]

COc1ccc(C#Cc2ccc([C@H]3[C@@H](CO)N4CCCCN(C(=O)Nc5ccccc5)C[C@H]34)cc2)cc1
inactive: outcome [3] | outcome [4] | outcome [2] | outcome [5] | outcome [6] | outcome [7] | outcome [9]

O=C(CCS(=O)(=O)c1ccccc1)Nc1nc2ccc(F)cc2s1
inactive: outcome [1] | outcome [2] | outcome [6] | outcome [7]

COc1ccc2c3c([nH]c2c1)[C@@H](CO)N(C(=O)Nc1cccc(F)c1)CC31CCN(S(=O)(=O)c2cccc(C)c2)CC1
inactive: outcome [3] | outcome [4] | outcome [2] | outcome [5] | max activity [8] -9.13% [at 8 µM, active compounds read low] | outcome [6] | outcome [7] | outcome [9]

C[C@@H]1CCCCO[C@@H](CN(C)Cc2ccncc2)[C@H](C)CN([C@@H](C)CO)C(=O)c2cc(NC(=O)Nc3ccc(C(F)(F)F)cc3)ccc2O1
inactive: outcome [3] | outcome [4] | outcome [2] | outcome [5] | outcome [6] | outcome [7]

C[C@@H]1CN([C@@H](C)CO)C(=O)c2cc(NC(=O)CCC(F)(F)F)ccc2O[C@@H](C)CCCCO[C@H]1CN(C)Cc1ccc(C(F)(F)F)cc1
inactive: outcome [1] | outcome [2] | outcome [6] | outcome [7]

C[C@@H]1CCCCO[C@H](CN(C)Cc2ccc(C(F)(F)F)cc2)[C@@H](C)CN([C@@H](C)CO)C(=O)c2cc(NC(=O)c3ccccc3)ccc2O1
inactive: outcome [1] | outcome [6] | outcome [7]

O=C(COc1ccccc1-c1ccccc1)N/N=C/c1ccc2ccccc2c1
inactive: outcome [1] | outcome [2]

C[C@@H]1CCCCO[C@H](CN(C)C(=O)c2ccccc2)[C@H](C)CN([C@@H](C)CO)C(=O)c2cc(NC(=O)Nc3ccc(C(F)(F)F)cc3)ccc2O1
inactive: outcome [3] | outcome [4] | outcome [2] | outcome [5] | outcome [6]

CC(C)(C)c1nnc(NC(=O)CCS(=O)(=O)c2ccccc2)s1
inactive: outcome [1] | outcome [2] | outcome [6] | outcome [7]

CCOc1ccc(C2=Nn3c(nnc3-c3ccccc3OC)SC2)cc1
inactive: outcome [3] | outcome [4]

COc1cccc(-c2ccc3c(c2)[C@@H]2[C@@H](CCN2S(=O)(=O)c2ccccc2C)[C@H](CO)N3C)c1
inactive: outcome [3] | outcome [4] | outcome [2] | outcome [5] | max activity [8] -25.8% [at 30 µM, active compounds read low] | outcome [6] | outcome [7] | outcome [9]

C[C@@H]1CCCCO[C@H](CN(C)C(=O)Cc2ccccc2)[C@@H](C)CN([C@@H](C)CO)C(=O)c2cc(NS(=O)(=O)c3ccc(Cl)cc3)ccc2O1
inactive: outcome [1] | outcome [2] | outcome [5] | outcome [6]

O=C(Cn1ncc(Cl)c(Cl)c1=O)N1CCN(S(=O)(=O)c2ccc3ccccc3c2)CC1
inactive: outcome [1] | outcome [2]

CN(C)CCCN(C(=O)CCOc1ccccc1)c1nc2c(F)cccc2s1
inactive: outcome [1] | outcome [2] | outcome [6] | outcome [7]

Cc1ccc(S(=O)(=O)N(C)C[C@@H]2Oc3ccc(NC(=O)Nc4ccc(C(F)(F)F)cc4)cc3CC(=O)N([C@@H](C)CO)C[C@@H]2C)cc1
inactive: outcome [3] | outcome [4] | outcome [2]

C[C@H]1CCCCO[C@H](CN(C)C(=O)Nc2ccc(C(F)(F)F)cc2)[C@@H](C)CN([C@@H](C)CO)C(=O)c2cc(NS(=O)(=O)c3cccs3)ccc2O1
inactive: outcome [3] | outcome [4] | outcome [2] | outcome [5] | max activity [8] -51.4% | outcome [6] | outcome [7] | outcome [9]

C[C@@H]1CN([C@@H](C)CO)C(=O)c2cc(N(C)C)ccc2O[C@@H](C)CCCCO[C@H]1CN(C)S(=O)(=O)c1ccc(F)cc1
inactive: outcome [3] | outcome [4] | outcome [2] | outcome [5] | max activity [8] 16.1% [at 0.26 µM, active compounds read low] | outcome [6] | outcome [7] | outcome [9]

Reference: PubChem BioAssay
